Compound activity as filed in PubChem BioAssay.
Only some compounds are listed: those with a hit (about 3.4% of all), similar ones and a draw of the others.
ADAM10 inh: ADAM10 inhibition, QFRET primary screen; O14672; recombinant ADAM10, EDANS/DABCYL FRET peptide cleavage, 3 h; inhibition, % at 7 µM; actives 0.62% (n = 370,000); AID 720582;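 active = inhibition above a per-campaign cutoff equal to the mean of compounds falling between control-based bounds plus 3 SD, cut at about 20% in these data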
PLCg1 inh: blocks human PLC-gamma1 enzyme activity | AID 720700 | P19174 | purified PLC-gamma1, fluorogenic substrate, fluorescence | inhibition, % at 12.2 µM | actives 0.84% (n = 370,000); in the data active = inhibition above about 9.5%
PLCb3 inh: PLC-beta3 (human) inhibition, primary screen. Q01970. Purified PLC-beta3, fluorogenic substrate, fluorescence. inhibition, % at 12.2 µM. actives 0.18% (n = 370,000). AID 720704; in the data active = inhibition above about 11%
ADAM17 inh: inhibits human ADAM17; recombinant ADAM17, EDANS/DABCYL FRET peptide cleavage; inhibition, % at 6.95 µM; actives 0.83% (n = 370,000); AID 720648;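 active = inhibition above the mean of compounds lying between control limits plus 3 SD, set per campaign, cut at about 8.5% in these data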
sPLA2-III inh: Blocks human group III sPLA2 activity; Q9NZ20; QFRET BODIPY PC-A2 liposome hydrolysis, fluorescence; inhibition, % at 12.2 µM; actives 0.56% (n = 370,000); AID 743126;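 active = inhibition above mean plus 3 SD of compounds lying within the high and low control bounds, cut at about 19% in these data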
proKLK7 act: activates the human kallikrein-7 zymogen | P49862 | purified proKLK7, EDANS-DABCYL substrate fluorescence; 100% is mature enzyme control, 0% vehicle | activation, % at 7 µM | actives 0.9% (n = 370,000);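 active = activation above the mean of all tested compounds plus 3 SD, computed per campaign excluding outliers beyond control limits, cut at about 13% in these data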
hGIII sPLA2 conf: human GIII-sPLA2 inhibition, confirmation; shares compounds with sPLA2-III inh; recombinant hGIII-sPLA2, BODIPY PC-A2 QFRET fluorescence; inhibition, % at 12.2 µM; actives 34% (n = 2,000); AID 743280;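 active = mean inhibition across triplicates above the hit cutoff set in the earlier primary screen, cut at about 19% in these data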
535nm interf: 535nm fluorescence interference, HGIII-sPLA2 counter-screen; inhibition, % at 12.2 µM; actives 8.5% (n = 2,000); AID 743282; shares compounds with sPLA2-III inh; BODIPY FL product fluorescence interference, QFRET;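 active = average inhibition above the solvent-only control mean plus 3 SD, cut at about 6% in these data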
BODIPY interf DR: 535nm optical interference dose response, HGIII-sPLA2 counter-screen | shares compounds with sPLA2-III inh | IC50, µM | BODIPY FL product fluorescence interference, cell-free | AID 743455 | 240 tested, under 10 active;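 active = IC50 at or below 10 µM; inactive = IC50 above 10 µM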
Large screens that a line does not name were inactive (follow-up assays come after a bar, where shown).

CC(C)(C)C(=O)NC(=S)Nc1ccc(C(F)(F)F)cc1	sPLA2-III inh 21.0 | hGIII sPLA2 conf inactive | 535nm interf inactive
COc1ccc(Cc2c(C3CCCCC3)nc3ccc(C)cn23)c(C)c1	none
Cc1nn2cc(-c3ccc(Cl)cc3)nc2s1	none
CCc1ccc(S(=O)(=O)NCc2csc(C)n2)s1	sPLA2-III inh 21.5 | hGIII sPLA2 conf inactive | 535nm interf inactive
N#Cc1ccc(C(=O)NCC2CCCCC2)cc1	none
O=C(Nc1nc(-c2ccccn2)cs1)c1ccc(-c2ccccc2F)o1	sPLA2-III inh 21.2 | hGIII sPLA2 conf 24.1 | 535nm interf inactive
O=C(N/N=C/c1coc2ccccc2c1=O)c1cc(Br)ccc1O	sPLA2-III inh 21.8 | hGIII sPLA2 conf inactive | 535nm interf inactive
COc1ccc(OC)c(CNn2c(-c3cccc(C)c3)nc3ccccc3c2=O)c1	none
COC(=O)C1=NN(C(=O)c2ccccc2)C(C)(O)C1 (centres undefined)	none
CCC(C)c1ccc(NC(=S)NC(C)C2CCCO2)cc1 (centres undefined)	none
CCCCNC(=O)c1c(N)[nH]c(C(=O)c2ccccc2)c1-c1ccccn1	sPLA2-III inh 19.3 | hGIII sPLA2 conf inactive | 535nm interf inactive
Cc1ccc(S(=O)(=O)N2CCN(C(=O)CN3C(=O)NC(C)(c4ccc5ccccc5c4)C3=O)CC2)cc1 (centres undefined)	none
COC(=O)C1=NN(C(=O)c2ccccc2)C(O)(c2ccc([N+](=O)[O-])cc2)C1 (centres undefined)	sPLA2-III inh 33 | hGIII sPLA2 conf 57 | 535nm interf 17
S=c1[nH]nc(-c2ccc(Cl)cc2Cl)n1Cc1ccccc1	sPLA2-III inh 20 | hGIII sPLA2 conf 28 | 535nm interf inactive | BODIPY interf DR inactive
Cc1ccc(C)c(N2CN(Cc3cccnc3)CNC2=S)c1	sPLA2-III inh 19.8 | hGIII sPLA2 conf inactive | 535nm interf inactive
CCOC(=O)Cn1c(=O)c2c(nc(N3CCCCC3)n2C)n(C)c1=O	sPLA2-III inh 19.8 | hGIII sPLA2 conf inactive | 535nm interf inactive
CC1(C(=O)O)CCCN1C(=O)c1ccccc1OC(F)(F)F (centres undefined)	none
O=C(NCc1cc(Cl)cc(Cl)c1)c1ccc2nc([C@H]3C[C@H](O)[C@@H](CO)O3)[nH]c2c1	none
Cc1cc(C)c(-c2c(O)c3c(n(C)c2=O)CC(C)(C)CC3=O)c(C)c1	sPLA2-III inh 21.4 | hGIII sPLA2 conf inactive | 535nm interf inactive
Cc1cccc(NC(=S)NNC(=O)c2csc3c2CCCC3)c1	none
CC(=O)c1cc(Cc2csc(C(C)=O)c2)cs1	none
CSC1=NCCN1C(=O)c1c(-c2ccccc2Cl)noc1C	none
CCCn1c(=O)c2ccccc2n2c(SCCOc3ccc(C)cc3)nnc12	sPLA2-III inh 19.4 | hGIII sPLA2 conf inactive | 535nm interf inactive
Cc1ncc(CO)c(/C=N/NC(=S)Nc2ccc(F)cc2)c1O	sPLA2-III inh 19.7 | hGIII sPLA2 conf 20.4 | 535nm interf inactive
COc1cccc(CN2C(=O)NC3(CCCCCC3)C2=O)c1	none
O=C(/C=C/c1ccccc1)NC(=S)NNC(=O)c1cnccn1	sPLA2-III inh 25 | hGIII sPLA2 conf 34 | 535nm interf inactive | BODIPY interf DR inactive
Nc1nc(N)c2cc(CNc3ccc(Cl)c(Cl)c3)ccc2n1	sPLA2-III inh 23.0 | hGIII sPLA2 conf inactive | 535nm interf inactive
O=C(Cc1c[nH]c2ccccc12)NC1(C(=O)NC2CCCC2)CCCCC1	none
Cc1ccc2[nH]c(=O)c(CN(Cc3nnnn3C3CCCC3)C3CCCCC3)cc2c1	none
CCCn1c(NC(=S)Nc2ccccc2)nc2ccccc21	sPLA2-III inh 37.0 | hGIII sPLA2 conf 48.2 | 535nm interf inactive | BODIPY interf DR inactive
